SMILES strings stand for the structures. The panel holds about 83,000 compounds, 20% with a hit somewhere; the sample as a whole holds those more often.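 Single-concentration screen, 48 h exposure, 96-well plates. Endpoint: percent growth. Below 10 = active.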 Active and inactive are the calls of the source.

The assay has as its system HL-60(TB) leukemia. Description: NCI-60 one-dose screen, 48 h (100 = growth as untreated, 0 = no growth, -100 = all killed). As to conditions: 10 µM unless noted.
As to `CCCn1ccnc1C(O)c1ccc(OCc2ccccc2)c(OC)c1` (stereo unspecified), the growth was 96.7% (inactive).

Take `O=C(Cc1ccccc1)c1ccc(O)c(Cl)c1`: the growth was -21.1% (active).

For the compound `CCCCC1CCCC12NC(=O)NC2=O` (stereo unspecified), the growth was 84.6% (inactive).

Consider `Nc1ccc2c(c1)C(=O)c1cc(Cl)c(Cl)cc1-2`, for which the growth is 76.2% (inactive).

For the compound `CN(C)CCCn1c2c(c3ccc(-c4ccn[nH]4)cc3c1=O)C(=O)c1ccccc1-2`, the growth was -7.99% (active).

As to `CNC1=C([N+](=O)[O-])C(c2ccccc2O)C(C#N)=C(c2cccs2)O1` (stereo unspecified), the growth is 75.1% (inactive).

In the case of `O=C1/C(=C\c2cccc3nccnc23)SC(=S)N1CCc1ccc(O)cc1`, the growth is 79.5% (inactive).

Regarding `C=C1CC[C@@H](C(=O)OC)Cc2nc(C)ccc21`, the growth is 100% (inactive).

For `O=S(=O)(NCCNc1nccc(-c2c(-c3ccc(F)c(O)c3)nc3sccn23)n1)c1ccc(Cl)cc1`, the growth was -26.9% (active).

As to `CC(=O)Nc1cscc1NC(C)=O`, the growth was 96.7% (inactive).

As to `CC(C)(C)c1ccc(OCCCCCCN2CCNCC2)cc1`, the growth is 15.2% (inactive).

As for `Nc1ccccc1-c1ccc([N+](=O)[O-])cc1`, the growth is 14.2% (inactive).

As for `COc1ccc(C2CC(c3cccc(Nc4ccnc5cc(Cl)ccc45)c3)=NN2C=O)cc1` (stereo unspecified), the growth is -38.2% (active).

Consider `NCCOc1ccccc1/C=C1\c2ccccc2-c2ccc([N+](=O)[O-])cc21`, for which the growth is -59.3% (active).

Regarding `COc1ccc(C2=NN(c3nc(-c4ccc(OC)cc4)c(C#N)c(=O)n3C)C(=O)CC2)cc1`, the growth is 99.5% (inactive).

Take `CN(CCCCCl)P(=O)(OCc1ccc([N+](=O)[O-])o1)C(F)(F)C[C@H](NC(=O)CNC(=O)c1ccc(N=[N+]=[N-])cc1)C(=O)NCCc1ccc(O)cc1` (stereo partly specified): the growth is 62.6% (inactive).

For the origin of these results see PubChem BioAssay (NCI).
